Bioassay records (PubChem BioAssay)
Rows were chosen to be rich in hits. Some 18% of all compounds tested hit in one or more screens of this group.
IL-1B inflam inh: blocks inflammasome-driven IL-1 beta release; THP-1 LPS/ATP IL-1B secretion, AlphaLISA, 16 h; active compounds read low; activity change, % at 57.5 µM; 360,000 compounds, 4.7% hits; AID 743279; in the data active = activity change below about -50%; inconclusive = mostly about -30% to -49%
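Secreted IL-1B measured by AlphaLISA bead assay after 16 h compound exposure of THP-1 cells; compounds (final up to 57.5 uM) added 1 h before LPS (250 ng/mL) and ATP (1.25 mM) stimulation; lower signal means less secretion.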
TDP1 cell noCPT: qHTS for Inhibitors of human tyrosyl-DNA phosphodiesterase 1 (TDP1): qHTS in cells in absence of CPT | DT40 Tdp1-/- hTDP1 cells, no CPT, ATP luminescence, 48 h | Potency, µM (highest dose often 46.2 µM), inactives show at the highest dose activity change, negative = growth inhibition, usual class: inhibitors | 420,000 compounds, 15% hits; note: potency is the fitted concentration of half-maximal effect; nearly all actives have a fitted effect of over 55% in size
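Camptothecin absent (DMSO only). Human TDP1-complemented DT40 knockout cells, 400 cells/well, 37 °C for minimum 48 hr; ATP measured via CellTiter-Glo, 30 min dark incubation, luminescence.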
VP16 counter: inhibits Gal4-VP16 luciferase reporter, ROR gamma counter-screen | Drosophila S2 Gal4-VP16 UAS-luciferase, luminescence, 20 h | Potency, µM (doses to about 53.6 µM), without a hit: at the highest dose activity, negative = inhibition, actives largely listed as inhibitors | 310,000 compounds, 3.5% hits | AID 2546;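 note: Gal4-VP16 expression switched on by copper sulfate through the metallothionein promoter; potency is the fitted concentration of half-maximal effect; nearly all actives have a fitted effect of over 50% in size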
RORg inh: inhibitors of mouse ROR gamma transcriptional activity; P51450; Drosophila S2 Gal4-RORgamma UAS-luciferase reporter, 20 h; Potency, µM (series often up to 53.6 µM), for inactives: top-dose activity change, negative = inhibition, most hits filed as inhibitors; 310,000 compounds, 5.4% hits; AID 2551; note: potency is the fitted concentration of half-maximal effect; nearly all actives have a fitted effect of over 60% in size
Target sequence (P51450 whole entry, looked up, the tested form may be a part): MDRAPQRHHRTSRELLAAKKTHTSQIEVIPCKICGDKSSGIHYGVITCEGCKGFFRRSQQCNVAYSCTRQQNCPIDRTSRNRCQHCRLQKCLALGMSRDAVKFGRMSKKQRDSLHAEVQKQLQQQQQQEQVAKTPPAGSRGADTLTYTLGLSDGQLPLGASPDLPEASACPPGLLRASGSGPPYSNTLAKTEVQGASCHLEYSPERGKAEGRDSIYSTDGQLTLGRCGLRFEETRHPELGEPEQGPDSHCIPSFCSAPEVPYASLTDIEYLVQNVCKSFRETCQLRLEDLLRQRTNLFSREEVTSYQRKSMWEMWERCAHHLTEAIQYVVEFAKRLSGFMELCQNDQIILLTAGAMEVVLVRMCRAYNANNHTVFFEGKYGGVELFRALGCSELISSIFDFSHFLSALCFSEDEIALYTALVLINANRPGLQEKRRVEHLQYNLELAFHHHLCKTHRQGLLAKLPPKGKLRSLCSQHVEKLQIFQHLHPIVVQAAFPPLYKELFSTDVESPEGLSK
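Schneider cells (Drosophila), stable Gal4 DBD–ROR gamma + UAS-luc; 1 hr cmpd preincubation; Cu2+ induction 700 uM final; 20 hr ambient; luminescence.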
LDHA block: LDHA (human) enzyme inhibition; 480,000 compounds, 0.15% hits; activity change, % (values are at about 110 or 230 µM); purified LDHA, NADH/diaphorase-resazurin fluorescence; active compounds read low; P00338; in the data active = activity change below about -30%; inconclusive = mostly about -25% to -30%;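 note: plate controls were DMSO wells for no effect and wells without enzyme for full effect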
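Enzyme activity of human lactate dehydrogenase 5 (2 nM; 0.06 mM NADH, 0.2 mM pyruvate, 5 min, RT) is measured via a resazurin/diaphorase fluorescence readout of residual NADH.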
TDP1 cell CPT: DT40-hTDP1 cell growth loss with CPT; chicken DT40 Tdp1-/-;hTDP1 cells + 20 nM CPT, ATP luminescence, 48 h; Potency, µM (highest dose often 46.2 µM), without a hit: at the highest dose activity change, negative = growth inhibition, most hits filed as inhibitors; 420,000 compounds, 12% hits; AID 686979; note: potency is the fitted concentration of half-maximal effect; nearly all actives have a fitted effect of over 55% in size
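Chicken DT40 Tdp1-/- cells complemented with human TDP1, 400 cells/well, exposed to compounds plus 20 nM camptothecin for at least 48 h at 37 C; viability read as ATP content by CellTiter-Glo luminescence.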
Numbers without * were called inactive; ? = inconclusive; . = no result given; [ ] = another dose, or the depositor's remark. Unless noted, calls come from the whole dose curve; as a rule, active = well fitted curve in the direction sought with a large enough effect; inconclusive = small, poorly fitted or top-dose-only effect, or another doubt; inactive = no such curve, though single readings can be large; an effect the other way counts as inactive or inconclusive. Unless noted, % is set by controls: 0 for no effect and ±100 for the full control effect.

SMILES | IL-1B inflam inh | TDP1 cell noCPT | VP16 counter | RORg inh | LDHA block | TDP1 cell CPT
Fc1c(F)c(C(F)(F)F)c(F)c(F)c1Sc1cccc2cccnc12 | . | . | . | . | 3 | .
CCOc1ccccc1C(=O)Nc1cc(-c2nc3cccnc3s2)ccc1C | . | 5.2µM* | . | . | -9 | 8.2µM*
COc1cc(/C=c2\s/c(=C(/C#N)C(=O)N3CCCC3)n(-c3ccccc3)c2=O)ccc1O | 5 | 9.2µM* | -1% | 2% | 1 | ?
CC1CC1C(=O)Nc1ccc(S(=O)(=O)N2CCCCC2)cc1 (stereo unspecified) | 14 | 21µM* | . | . | -2 | 23µM*
O=C(NNC1=NS(=O)(=O)c2ccccc21)c1ccc([N+](=O)[O-])cc1 | 14 | -27% | ? | 13µM* | -8 | 3%
CN(Cc1cccc(C#N)c1)C(=O)NCCNC(=O)CC1CCCC1 | . | . | . | . | 5 | .
Cn1nc(C(=O)OCCOc2ccc(Br)cc2)c2ccccc2c1=O | . | . | . | . | 1 | .
CCOC(=O)c1cccc(NC(=O)CN2C(=O)C3C4C=CC(C4)C3C2=O)c1 (stereo unspecified) | -95* | -5% | 6% | 15% | -1 | 2%
CCN(Cc1ccc(OCc2ccccc2)cc1)C(=O)c1ccc2c(c1)OCO2 | . | . | . | . | -3 | .
O=C1COc2ccc(S(=O)(=O)NC3CCCCCC3)cc2N1Cc1noc(C2CC2)n1 | . | . | . | . | -2 | .
O=C(NC(c1ccccc1)c1ccc2ccccc2n1)C1CCN(Cc2cccc(C(F)(F)F)c2)CC1 (stereo unspecified) | ? | 6.5µM* | . | . | -1 | 7.3µM*
COc1ccc(N(CC(=O)Nc2cccc(C)c2)S(=O)(=O)c2ccc(C)cc2)cc1OC | 9 | -22% | -5% | -12% | -6 | -7%
COC(=O)C(=Cc1ccc(OCc2ccc([N+](=O)[O-])cc2)c(OC)c1)C(=O)OC | -92* | 13µM* | -9%[0.365 µM] | 16µM* | -2 | 9.2µM*
COc1cccc(-c2sc3ccccc3c2-c2ccc(OCCN3CCCCC3)cc2)c1 | ? | 18µM* | . | . | -3 | ?
COc1ccc2ccccc2c1C1C(C#N)=C(N)OC2=C1C(=O)CC(C)(C)C2 (stereo unspecified) | . | . | . | . | 8 | .
COc1ccc(SCCN2CCN(C)CCC2=O)cc1 | 46 | -3% | 4% | 3% | 0 | 2%
CC1CCCN(CCCOc2ccc(Br)cc2Cl)C1 (stereo unspecified) | -90* | ? | 11% | 28% | -20 | ?
CCOc1ccc(CNCCSc2nnnn2C)cc1OC | . | 3% | . | . | -3 | 2%
O=C1C(=O)N(c2ccccn2)C(c2cccc(Oc3ccccc3)c2)/C1=C(\O)c1ccccc1 (stereo unspecified) | . | . | . | . | 5 | .
Cc1cc(C)cc(OCC(=O)Nc2nc(-c3cccnc3)cs2)c1 | 0 | 9.2µM* | ? | ? | -6 | 15µM*
COc1ccc(-c2nc(CCNC(=O)c3ccco3)cs2)cc1OC | -9 | 21µM* | 7% | 28% | 1 | ?
O=C1CCCC2=C1C(c1ccc(Cl)cc1)c1c([nH]n(-c3ccccc3)c1=O)N2 (stereo unspecified) | . | . | . | . | 12 | .
CC(=O)c1ccc(NC(=O)Cc2ccc3c(c2)CCC3)cc1 | . | . | . | . | 5 | .
CC(C)C[C@H]1CNC(=S)N1C[C@H]1CCCN1C[C@H](CC(C)C)N1C[C@H](Cc2ccc(O)cc2)N(CC2CCCCC2)C1=S | -62* | 13µM* | . | . | -2 | 10µM*
COc1ccccc1-c1nc2c(c(SCc3ccc(F)cc3Cl)n1)Cc1c(CO)cnc(C)c1O2 | . | -5% | . | . | -6 | 1%
SMILES | IL-1B inflam inh | TDP1 cell noCPT | VP16 counter | RORg inh | LDHA block | TDP1 cell CPT
CC(C)(C)C1CCc2onc(C(=O)Nc3cccc(O)c3)c2C1 (stereo unspecified) | . | . | ? | -44% | . | .
COc1ccc(C2CCCN2Cc2coc(-c3ccc(C)cc3C)n2)cc1 (stereo unspecified) | . | . | . | . | 0 | .
O=C(COc1ccc(F)cc1)N/N=C/c1cccc2cccnc12 | 164 | 16µM* | . | . | -1 | 21µM*
CCCn1c(=O)[nH]c(=O)c2c1nc(-c1ccc(C)cc1)n2CCN1CCOCC1 | . | . | . | . | 4 | .
CC(Oc1cccc(Br)c1)C(=O)NNC(=O)c1ccccn1 (stereo unspecified) | 93 | 2.3µM* | . | . | -16 | 2.9µM*
O=C(Nc1nc(-c2ccccc2)cs1)c1cccnc1 | -19 | ? | 14% | 13% | 1 | ?
CN(Cc1ccsc1)C(=O)CSc1nnc(COc2ccccc2Cl)n1C | . | . | . | . | -2 | .
COc1ccc(Nc2nc(-c3sc(N)nc3C)cs2)cc1 | -29 | ? | 19% | -11% | 11 | ?
CC(C)(C)c1cccc(Cn2nnc3ccccc32)c1O | -1 | 21µM* | . | . | 0 | 29µM*
COc1cccc(/C=C2\SC(=S)N(CCC(=O)NCCc3ccc(O)cc3)C2=O)c1 | -85* | ? | -29% | -12% | -1 | 18µM*
S=C(NNc1ccnc2cc(Cl)ccc12)Nc1ccccc1Cl | -91* | 2.6µM* | ? | -1% | 6 | 4.1µM*
CCCn1c(=N)c(S(=O)(=O)c2ccc(F)cc2)cc2c(=O)n3cccc(C)c3nc21 | 0 | -28% | 5% | -15% | -7 | ?
CCn1cc(C(=O)O)c(=O)c2cc(F)c(N3CCN[C@@H](C)C3)c(F)c21 | . | . | -1%[17 µM] | -13%[16.9 µM] | . | .
CS(=O)(=O)c1nc(S(=O)(=O)c2ccc(Cl)cc2)c(NCCCn2ccnc2)s1 | -56* | 20% | -6% | 4% | -5 | 5%
Cn1c(-c2cc(Cl)ccc2O)nc2c1c(=O)[nH]c(=O)n2Cc1ccccc1 | 60 | 13µM* | -13% | 29% | -9 | 18µM*
O=C(C[C@@H]1C/C=C\C[C@H](Cc2ccc(F)cc2)C(=O)OC[C@H]2CCCN2C1=O)N[C@H](CO)Cc1ccccc1 | -19 | 15µM* | . | . | -2 | 13µM*
